Structures are written as SMILES. Unmarked numbers belong to inactive results. Inconclusive results are not listed. Activity calls are given as the source filed them. Calls follow the shape of the dose curve; as a rule, active = well fitted curve in the direction sought with a large enough effect; inconclusive = small, poorly fitted or top-dose-only effect, or another doubt; inactive = no such curve, though single readings can be large; an effect the other way counts as inactive or inconclusive.

The values that follow come from PubChem BioAssay (NCATS).

The nature of test [1]: OV-KATE Cancer Cell Toxicity qHTS against the NCATS CANVASS Library (AID 1347345). An outline of the steps: (§1)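 Following a 4 h pre-incubation of 1000 seeded cells, compounds were pinned in an 11-pnt dilution series and left for 72 h; viability then came from CellTiter-Glo.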
Test [2] can be described thus: U-118MG Cancer Cell Toxicity qHTS against the NCATS CANVASS Library (AID 1347351). Also: series mostly up to about 38 µM. An outline of the steps:
as §1
A general note: qHTS replaces the single test concentration by a dilution series.

Test [3] in a line: COV-362 Cancer Cell Toxicity qHTS against the NCATS CANVASS Library (AID 1347352). Also: series mostly up to about 38 µM. The procedure, abridged:
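Toxicity was measured as CellTiter-Glo luminescence after 72 h exposure to an 11-point compound series. Compound was added to 1000 cells/well 4 h after seeding.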

Test [4] in a line: HPAF-II 24hr Apoptosis Induction qHTS against the NCATS CANVASS Library (AID 1347356). An outline of the steps: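 Caspase-Glo 3/7 luminescence, read after 15 min room-temperature development, measures apoptosis in HPAF-II cells treated 24 h at 37 degrees C with an 11-point concentration series; 500 cells/well; doxorubicin control.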
A short description of test [5]: HPAF-II 12hr Apoptosis Induction qHTS against the NCATS CANVASS Library (AID 1347358). The procedure, abridged: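 Caspase-3/7 activation by DEVD-substrate luminescence (Caspase-Glo 3/7, 15 min, room temperature) after a 12-hour compound exposure in 11 concentrations, of HPAF-II pancreatic cells seeded at 500/well in DMEM with 10% FBS.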
A short description of test [6]: HEK293 24hr Apoptosis Induction qHTS against the NCATS CANVASS Library (AID 1347359). The procedure, abridged: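 HEK293 cells, 500 per well, exposed to an 11-point compound series for 24 hours at 37 degrees C. Caspase 3/7 activity read by Caspase-Glo luminescence (DEVD substrate) after 15 min at room temperature.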
The nature of test [7]: HPAF-II 18hr Apoptosis Induction qHTS against the NCATS CANVASS Library (AID 1347360). The procedure, abridged:
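Caspase-Glo 3/7 luminescence (DEVD substrate) after 15 min RT; HPAF-II, 500 cells/well, 18 h compound exposure at 37 degrees C, qHTS series; doxorubicin control 0.1nM - 4uM.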

Test [8] is described as follows: HEK293 12hr Apoptosis Induction qHTS against the NCATS CANVASS Library (AID 1347361). An outline of the steps: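 500 HEK293 cells/well; cpds pin-transferred, 11-pt conc series; 12 h, 37 degrees C/5% CO2; Caspase-Glo 3/7 added, 15 min RT dark; luminescence.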
Test [9] concerns the target Luciferin 4-monooxygenase (Photinus pyralis) (UniProt P08659). Description: Firefly luciferase counterscreen qHTS: Assay Interference Panel against the NCATS CANVASS Library (AID 1347363). Also: potency is read from the fitted curve at half-maximal effect. The procedure, abridged:
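Purified P. pyralis luciferase (0.04 ug/mL, 4x reagent) added to Tris-acetate buffer with 0.013 mM D-luciferin, 0.013 mM ATP and 13.3 mM Mg-acetate; compounds preincubated 15 min, then luminescence read after 5 min, RT.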

Test [10] can be described thus: KB-3-1 Cancer Cell Toxicity qHTS against the NCATS CANVASS Library (AID 1347366). Also: nearly all actives have a fitted effect of over 75% in size. An outline of the steps:
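500 KB-3-1 cells/well; compounds pin-transferred, 11-pnt series; 72 hr, 37C/5% CO2; CellTiter-Glo, 10 min RT; luminescence read-out.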

A short description of test [11]: qHTS for ATAD5 Agonist screened against the NCATS CANVASS Library (AID 1347367). The procedure, abridged: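 Luminescence read-out: ATAD5-driven luciferase in stably transfected HEK 293T cells, which rises post-transcriptionally with DNA damage. Cells were exposed 16hr at 37C to test compound; a CellTiter-Fluor fluorescence read (1hr) measured viability first.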
Test [12] in a line: MCF7 Cancer Cell Toxicity qHTS against the NCATS CANVASS Library (AID 1347369). The procedure, abridged: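 Luminescent ATP signal (CellTiterGlo) served as the cytotoxicity read-out after MCF7 breast cancer cells had been incubated 72 hr at 37C with natural products in an 11-point titration.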
Test [13] can be described thus: J3T Cancer Cell Toxicity qHTS against the NCATS CANVASS Library (AID 1347371). An outline of the steps:
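Cytotoxicity read as CellTiterGlo ATP luminescence after 72 h incubation (37C, 5% CO2) of J3T canine glioma cells (500/well) with an 11-point compound series.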

Test [14] deals with Nuclear receptor subfamily 1 group I member 3 (Homo sapiens) (UniProt Q14994). The test is described as follows: qHTS for Constitutive Androstane Receptor (CAR) Antagonist screened against the NCATS CANVASS Library (AID 1347372).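 Also: cells stimulated with 50 nM CITCO agonist so inhibition reflects antagonism; luciferase from CYP2B6 promoter reporter driven by hCAR in HepG2 cells; series mostly up to about 46 µM.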 An outline of the steps:
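Luminescence readout (ONE-Glo, 30 min RT) of CYP2B6-2.2kb reporter in HepG2-hCAR cells after 24hr, 37C treatment with compound against 50 nM CITCO; CellTiter-Fluor viability read beforehand.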

Test [15] has the same target. Description: qHTS for Constitutive Androstane Receptor (CAR) Agonist screened against the NCATS CANVASS Library (AID 1347373).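 Also: every well also contained 1.5 µM PK11195 alongside the test compound.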 The procedure, abridged: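 Agonist mode with 1.5uM PK11195 present: compounds for 24hr on HepG2-hCAR-CYP2B6 cells. CellTiter-Fluor fluorescence (ex 405, em 540 nm) gives viability; ONE-Glo luminescence reports CAR activation.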
Test [16] in a line: 10-beta competent E. coli microbial cell viability qHTS against the NCATS CANVASS Library (AID 1347376). Also: series mostly up to about 46 µM. An outline of the steps:
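Read-out: BacTiter-Glo ATP luminescence, taken 20 min after reagent addition. Beforehand, 10-beta competent E. coli at 0.2 OD had been incubated overnight at 37C with compounds at 11 concentrations.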

The nature of test [17]: qHTS for H2AX Agonists against the NCATS CANVASS Library (AID 1347378). The procedure, abridged:
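TR-FRET readout (ex 320 nm, em 665/620 nm ratio) of phospho-H2AX (S139) in CHO-K1 lysates. Cells treated 3 hr at 37C with compound titration, 0.76% DMSO; lysis 30 min, antibody detection 24 hr at RT.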

Test [18] is described as follows: qHTS for Inflammasome Signaling Inhibitors: IL-1-beta AlphaLISA screen against the NCATS CANVASS Library (AID 1347379).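 Also: human THP-1 cells primed with LPS then triggered with ATP.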 An outline of the steps: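 Secreted IL-1B from human THP-1 cells quantified by AlphaLISA 16 hr after compound addition (final up to 57.5 uM). A 1 hr compound pretreatment preceded inflammasome activation with 250 ng/mL LPS plus 1.25 mM ATP (final).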

The nature of test [19]: Inflammasome Signaling qHTS Counterscreen: IL-1-beta AlphaLISA counterscreen against the NCATS CANVASS Library (AID 1347381).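 Also: cell-free check with purified IL-1β in medium and no THP-1 cells; series mostly up to about 57 µM.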 The procedure, abridged: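 Purified IL-1-beta (4 pg/well) + compound, 11-pt conc. series; acceptor beads 6 ug/mL + biotin-Ab 0.6 nM final, 1 h RT; SA-donor 24 ug/ml final, 30 min dark RT; read ex 680/em 615.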
The nature of test [20]: Viability qHTS for inhibitors of the SERCaMP assay screened against the NCATS CANVASS Library (AID 1347400). Also: series mostly up to about 92 µM; nearly all actives have a fitted effect of over 70% in size. An outline of the steps:
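CellTiter-Glo luminescence measured cytotoxicity after 48 h at 37C of compound treatment (11-point series). Cells were SH-SY5Y-GLuc SERCaMP MJH297 derivatives, seeded at 1000 per well 4 h beforehand.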

Chain of Luciferin 4-monooxygenase (Photinus pyralis) (P08659 whole entry, looked up): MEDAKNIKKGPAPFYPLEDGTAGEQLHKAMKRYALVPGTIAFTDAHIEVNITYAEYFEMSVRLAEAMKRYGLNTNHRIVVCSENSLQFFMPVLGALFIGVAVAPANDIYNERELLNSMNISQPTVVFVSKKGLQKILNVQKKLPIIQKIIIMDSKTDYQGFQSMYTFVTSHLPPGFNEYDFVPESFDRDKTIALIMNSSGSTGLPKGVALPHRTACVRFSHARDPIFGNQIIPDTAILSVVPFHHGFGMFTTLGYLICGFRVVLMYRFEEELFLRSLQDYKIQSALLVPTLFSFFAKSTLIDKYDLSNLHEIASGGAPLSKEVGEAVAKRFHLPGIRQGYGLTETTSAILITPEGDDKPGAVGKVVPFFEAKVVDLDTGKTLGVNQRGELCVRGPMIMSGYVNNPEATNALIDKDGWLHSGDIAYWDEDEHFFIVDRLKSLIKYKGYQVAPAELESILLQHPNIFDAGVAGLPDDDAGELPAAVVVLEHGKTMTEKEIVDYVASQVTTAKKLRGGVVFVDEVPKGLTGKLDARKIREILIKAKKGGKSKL
Chain of Nuclear receptor subfamily 1 group I member 3 (Homo sapiens) (Q14994 whole entry, looked up): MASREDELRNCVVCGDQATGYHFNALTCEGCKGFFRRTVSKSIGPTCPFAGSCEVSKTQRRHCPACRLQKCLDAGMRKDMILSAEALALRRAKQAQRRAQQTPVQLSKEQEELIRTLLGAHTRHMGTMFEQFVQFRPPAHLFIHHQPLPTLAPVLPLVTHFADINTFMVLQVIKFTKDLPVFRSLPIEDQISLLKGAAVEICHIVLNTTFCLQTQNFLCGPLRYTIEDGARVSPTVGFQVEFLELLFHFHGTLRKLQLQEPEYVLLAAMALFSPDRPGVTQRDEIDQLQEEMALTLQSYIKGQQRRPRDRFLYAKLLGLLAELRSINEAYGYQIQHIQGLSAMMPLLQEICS

`CCC1=C2CCCN3C(=O)O[C@H]([C@H]1OC(C)=O)[C@H]23`: the Potency entry in test [1], in test [2], in [3], in [5], in test [6] and in test [7] was “inactive” in each case. In addition, the Potency entry in [8], in [9], in [10], in [11], in test [12] and in test [13] was “inactive” in each case. Also, the Potency entry in [14], in test [17], in test [18] and in test [20] was “inactive” throughout. For the same compound, the result in test [4], in [15], in [16] and in test [19] was inactive.
On to `CC1(C)C=Cc2c(ccc3c2OC[C@@H](c2ccc(O)cc2O)C3)O1`, for which the Potency entry in [1], in test [2], in [3], in test [5], in test [6] and in test [7] was “inactive” in each case. For the same compound, the Potency result in [8], in test [10], in test [11], in test [12], in [13] and in test [14] was “inactive” each time. For the same compound, the Potency entry in test [17], in test [18] and in test [20] was “inactive” each time. Besides, the compound was called inactive in [4], in test [16] and in test [19].
`CO[C@@H]1[C@H](O)[C@@H](C)O[C@@H](OC[C@@H]2C(C)OC(=O)/C=C/[C@H](C)C(O[C@@H]3O[C@H](C)CC4(OC(=O)O[C@@H]4C)C3O)[C@@H](C)CC(C)C(=O)CC[C@H]3OC23)[C@@H]1OC` (stereo not given in full): the Potency entry in test [1], in [2], in test [3], in test [5], in test [6] and in test [7] was “inactive” in each case. In addition, the Potency entry in test [8], in [9], in test [10], in test [11], in test [12] and in test [13] was “inactive” throughout. For the same compound, the Potency entry in [14], in test [17], in test [18] and in test [20] was “inactive” in each case. Moreover, the outcome in [4], in test [15], in test [16] and in [19] was inactive.
In the case of `CC(O)/C=C/C1(O)C(C)(C)CC(O)CC1(C)O` (stereo not given), the Potency entry in test [1], in test [2], in test [3], in test [5], in test [6] and in test [7] was “inactive” throughout. Also, the Potency result in test [8], in test [9], in test [10], in [11], in [12] and in test [13] was “inactive” each time. Further, the Potency result in [14], in [17], in test [18] and in test [20] was “inactive” each time. In addition, the result in test [4], in test [15], in test [16] and in [19] was inactive.
On to `COc1c(O)cc2oc(-c3ccccc3)cc(=O)c2c1O`, for which the Potency entry in test [1], in test [2], in test [3], in [5], in test [6] and in test [7] was “inactive” each time. Besides, the Potency result in [8], in [12], in test [13], in test [14], in [17] and in test [18] was “inactive” in each case. Besides, the Potency result in [20] is “inactive”. Moreover, the result in test [4], in test [16] and in test [19] was inactive. The Potency in test [9] was 544 nM (active).
`O=C(O)CC1OCc2c(O)cccc21` (stereo not given): the Potency entry in test [1], in [2], in [3], in test [5], in [6] and in [7] was “inactive” in each case. Besides, the Potency entry in test [8], in test [9], in test [10], in test [11], in [12] and in test [13] was “inactive” each time. The Potency result in [14], in [17], in [18] and in test [20] was “inactive” in each case. In addition, the compound was classed as inactive in test [4], in test [15], in [16] and in test [19].
Consider `CC1C(=O)C23CCC1C[C@]21O[C@@H]2C(C)(C)C=CC(=O)[C@@]23COC1=O` (stereo not given in full), for which the Potency result in test [1], in [2], in test [3], in [5], in test [6] and in [7] was “inactive” throughout. In addition, the Potency result in test [8], in [9], in test [10], in [11], in [12] and in test [13] was “inactive” throughout. Besides, the Potency entry in [14], in test [17], in [18] and in test [20] was “inactive” in each case. Also, the outcome in test [4], in test [15], in test [16] and in test [19] was inactive.
